Data published in the supplement of paper PMC5662767.
Structures can show the parent of a compound that is named as a salt.

Tested on: Drosophila S2 cl14 SmoIP sensor cells
Assay: normalized SmoIP GFP fluorescence (untreated unstimulated = 0%, untreated Hh-stimulated = 100%); higher = more Smo activation sensor fluorescence
Conditions: compound concentration: 2 uM, 24 h
[1] = stimulation: Hh conditioned medium (+Hh)
[2] = stimulation: mock conditioned medium (-Hh)
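Also: flow cytometry read-out as median GFP intensity of gated cells, compounds added 30 min before Hh-conditioned or mock medium, mock-treated cells serving as unstimulated baseline.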

Row | SMILES | normalized SmoIP GFP fluorescence [1] [%] | normalized SmoIP GFP fluorescence [2] [%]
1 | CC1=C(C(=O)OC(C)C)C(c2cccc([N+](=O)[O-])c2)C(C(=O)OC2CN(C(c3ccccc3)c3ccccc3)C2)=C(N)N1 (configuration not stated) [azelnidipine] | 111 | -1.23
2 | Nc1nnc(-c2cccc(Cl)c2Cl)c(N)n1 [lamotrigine] | 101 | -3.5
3 | O=C(O)Cc1ccccc1Nc1c(Cl)cccc1Cl [Diclofenac-sodium] | 110 | 4.03
4 | O=C1C[C@@H](c2ccc(O)cc2)Oc2cc(O)cc(O)c21 [Naringenin] | 106 | -6.61
5 | C[C@H](Cc1cc2c(c(C(N)=O)c1)N(CCCO)CC2)NCCOc1ccccc1OCC(F)(F)F [Silodosin(Rapaflo)] | 83.5 | -7.81
6 | N#Cc1c(O)c2c(-c3ccc(-c4ccccc4O)cc3)csc2[nH]c1=O | 139 | 6.28
7 | N#CC[C@H](C1CCCC1)n1cc(-c2ncnc3[nH]ccc23)cn1 | 112 | 1.03
8 | CC(=O)Oc1cc(C(F)(F)F)ccc1C(=O)O [triflusal] | 111 | -4.58
9 | CC1C(=O)OC2C(O)C34C5CC(C(C)(C)C)C36C(OC(=O)C6O)OC4(C(=O)O5)C12O (configuration not stated) [Ginkgolide-B] | 85.5 | 0.489
10 | Cc1ccc(S(=O)(=O)C=CC#N)cc1 | 121 | 2.86
11 | CCOC(=O)C1=C(C)NC(C)=C(C(=O)OC)C1c1cccc([N+](=O)[O-])c1 (configuration not stated) [Nitrendipine] | 117 | -12
12 | Cc1cc(O)c2c(c1)C(=O)c1cccc(O)c1C2=O [Chrysophanic-acid-Chrysophanol] | 133 | -7.42
13 | Nc1ncnc2c1c(-c1cccc(OCc3ccccc3)c1)cn2C1CC(CN2CCCC2)C1 (configuration not stated) | 117 | 5.45
14 | C=CC(=O)Nc1cc2c(Nc3ccc(F)c(Cl)c3)ncnc2cc1OCCCN1CCOCC1 [CI-1033(Canertinib)] | 109 | 13.8
15 | Nc1cccc2c1CN(C1CCC(=O)NC1=O)C2=O (configuration not stated) [Lenalidomide] | 115 | 28.7
16 | COc1ccc(CNC(=O)Nc2ncc([N+](=O)[O-])s2)cc1 | 111 | -11
17 | CCN(CC)CCOC(=O)c1ccc(N)cc1 [procaine-novocaine-hcl] | 107 | -3.5
18 | O=C(O)c1cc2cccc([N+](=O)[O-])c2[nH]1 | 136 | 24.3

Row | SMILES | normalized SmoIP GFP fluorescence [1] [%] | normalized SmoIP GFP fluorescence [2] [%]
19 | CC#CCn1c(N2CCC[C@@H](N)C2)nc2c1c(=O)n(Cc1nc(C)c3ccccc3n1)c(=O)n2C [linagliptin-bi-1356] | 118 | -0.264
20 | O=C(NOCC1CC1)c1ccc(F)c(F)c1Nc1ccc(I)cc1Cl | 112 | 10.7
21 | NS(=O)(=O)C#Cc1ccccc1 [pifithrin-u] | 103 | -0.0369
22 | COc1ccc(NS(=O)(=O)c2sc3ccc(Cl)cc3c2C)cc1N1CCNCC1 | 108 | 2.86
23 | CN1C(=O)C(Cc2c[nH]c3ccccc23)NC1=S (configuration not stated) [necrostatin-1] | 134 | -16.1
24 | COCC[n+]1c2c(n(Cc3cnccn3)c1C)C(=O)c1ccccc1C2=O | 101 | -12.7
25 | CCC(=O)NCC[C@@H]1CCc2ccc3c(c21)CCO3 [Ramelteon] | 95.6 | -0.588
26 | CC1(C)Cc2c(-c3ccccc3)c(-c3ccc(Cl)cc3)c(CC(=O)O)n2C1 [licofelone] | 121 | -11.2
27 | CCCNS(=O)(=O)Nc1ncnc(OCCOc2ncc(Br)cn2)c1-c1ccc(Br)cc1 [macitentan] | 126 | 15.2
28 | O=C(NOCC(O)CO)c1cc(Br)c(F)c(F)c1Nc1ccc(I)cc1F (configuration not stated) | 132 | 16.8
29 | Cc1cccc(Nc2ccccc2C(=O)O)c1C [mefenamic-acid] | 111 | -1.23
30 | OCCn1cc(-c2ccc3c(c2)CC/C3=N\O)c(-c2ccncc2)n1 | 97.5 | 0.274
31 | Cc1cn(-c2cc(NC(=O)c3ccc(C)c(Nc4nccc(-c5cccnc5)n4)c3)cc(C(F)(F)F)c2)cn1 [Nilotinib] | 104 | -4.47
32 | C[S+]([O-])c1ccc(-c2nc(-c3ccc(F)cc3)c(-c3ccncc3)[nH]2)cc1 (configuration not stated) | 119 | -5.98
33 | NC(=O)c1ccc(-c2nc(-c3ccccn3)c(-c3ccc4c(c3)OCO4)[nH]2)cc1 | 130 | -2.96
34 | CCCCNc1ccc(C(=O)OCCN(C)C)cc1 [tetracaine-hydrochloride-pontocaine] | 117 | -6.34
35 | CN1CCc2c(c3ccccc3n2Cc2ccc(C(=O)NO)cc2)C1 [tubastatin-a] | 108 | -3.05
36 | Cn1cnc2c(F)c(Nc3ccc(Br)cc3F)c(C(=O)NOCCO)cc21 | 138 | 23
